From PubChem BioAssay (Tox21)
Results filed as inconclusive are left out. The source made the active and inactive calls. Unless noted, calls come from the whole dose curve.

Key:
[1] = qHTS assay to identify small molecule antagonists of the estrogen related receptor signaling pathway with the pleiotropic PPARgamma coactivator (PGC) from Tox21 10K library - cell viability counter screen (AID 1224840; active = well fitted cell-killing curve with a large enough effect in the repeat runs, not every such curve was filed as active; note: nearly all actives have a fitted effect of over 40% in size)
In short: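 Cell viability is measured by CellTiter-Fluor fluorescence in PGC/ERR cells that receive compounds after a 6-hour attachment period and are then incubated 17.5 hours at 37 C.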

[2] = qHTS assay to identify small molecule antagonists of the estrogen related receptor signaling pathway with the pleiotropic PPARgamma coactivator (PGC) from Tox21 10K library (AID 1224841; call rule not given here; note: series mostly up to about 92 µM; actives are mostly falling curves and most rising ones were filed inactive; nearly all actives have a fitted effect of over 50% in size)
In short: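 Cells stably carrying the PGC/ERR reporter, seeded at 2,000 per well, received pin-transferred compounds 6 h post-plating. Exposure lasted 18 h at 37 C. Signal: One-Glo luminescence.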

[3] = qHTS assay to identify small molecule agonists of the estrogen related receptor signaling pathway with the pleiotropic PPARgamma coactivator (PGC) from Tox21 10K library (AID 1224842; active = well fitted curve in the direction sought with a large enough effect in the repeat runs; an effect the other way counts as inactive or inconclusive; note: nearly all actives have a fitted effect of over 15% in size)
In short: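 PGC/ERR reporter cells (NTP line) were seeded 2,000 per well, rested 6 h at 37 C/5% CO2, then pin-dosed with compounds in DMSO for 18 h at 37 C; luciferase read by One-Glo luminescence after 30 min at room temperature.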

[4] = qHTS assay to identify small molecule agonists of the hypoxia (HIF-1) signaling pathway - cell viability counter screen (AID 1224844); note: nearly all actives have a fitted effect of over 50% in size
In short: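 Viability counter screen: HRE-bla ME-180 cells plated 5 hrs before compound addition, treated 17 hrs at 37C and 5% CO2, then CellTiter-Glo added after the FRET reporter read; luminescence after 30 min.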

[5] = qHTS assay to identify small molecule agonists of H2AX (AID 1224845; active = well fitted activation curve with a large enough effect in the signal ratio in the repeat runs, not every such curve was filed as active; the % refers to the signal ratio)
In short: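 Wild-type CHO-K1 cells plated overnight, then exposed 3 hr at 37C to compounds at 15 concentrations (0.76% DMSO). Lysed, then HTRF anti-pH2AX(S139)-cryptate/anti-H2AX-d2 detection after 24 hr at room temperature; emissions 665 and 620 nm.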

[6] = qHTS assay to identify small molecule agonists of the hypoxia (HIF-1) signaling pathway (AID 1224846; active = well fitted activation curve with a large enough effect in the signal ratio in the repeat runs, not every such curve was filed as active; the % refers to the signal ratio)
In short: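 Agonist mode reporter screen. ME-180 cells stably expressing bla under HRE control received test compounds in DMSO for 17 hrs (37C, 5% CO2), and beta-lactamase activity was then detected with the CCF4-AM FRET substrate.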

[7] = qHTS assay to identify small molecule agonists of H2AX - cell viability counter screen (AID 1224847); note: top concentration of the series differs between compounds; nearly all actives have a fitted effect of over 30% in size
In short: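 Quantitative HTS viability measurement: CHO-K1 wild-type cells in serum (10% FBS) medium, short 3 hr drug exposure at 37C with 0.76% DMSO, CellTiter-Glo luminescent detection.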

[8] = qHTS assay to identify small molecule antagonists of the estrogen related receptor (ERR) signaling pathway from Tox21 library (AID 1224848; active = well fitted curve in the direction sought with a large enough effect in the repeat runs; an effect the other way counts as inactive or inconclusive; note: nearly all actives have a fitted effect of over 50% in size)
In short: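 First, 2,000 ERR cells per well were plated and held 6 h at 37 C/5% CO2. Next, compounds in DMSO were pinned in and left 18 h at 37 C. Finally, ONE-Glo was added and luminescence read after 30 min at room temperature.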

[9] = qHTS assay to identify small molecule agonists of the estrogen related receptor (ERR) signaling pathway from Tox21 library (AID 1224849); note: nearly all actives have a fitted effect of over 15% in size
In short: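 Quantitative HTS in agonist format: NTP ERR cell line, compounds transferred in DMSO after 6 h plating, 18 h incubation at 37 C, ONE-Glo luminescence endpoint.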

[10] = target: Thyrotropin receptor (Homo sapiens) (UniProt P16473); assay: qHTS assay to identify small molecule agonists of the thyroid stimulating hormone receptor (TSHR) signaling pathway (AID 1224843); note: nearly all actives have a fitted effect of over 45% in size
In short: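 Compounds are titrated over 15 concentrations, in triplicate, onto TSHR-HEK293 cells seeded at 800/well. Plates sit 30 min at room temperature before cAMP-d2 and anti-cAMP cryptate are added; signal is read after a further hour.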
% is set by controls: 0 for no effect and ±100 for the full control effect.

Chain of Thyrotropin receptor (Homo sapiens) (P16473 whole entry, looked up): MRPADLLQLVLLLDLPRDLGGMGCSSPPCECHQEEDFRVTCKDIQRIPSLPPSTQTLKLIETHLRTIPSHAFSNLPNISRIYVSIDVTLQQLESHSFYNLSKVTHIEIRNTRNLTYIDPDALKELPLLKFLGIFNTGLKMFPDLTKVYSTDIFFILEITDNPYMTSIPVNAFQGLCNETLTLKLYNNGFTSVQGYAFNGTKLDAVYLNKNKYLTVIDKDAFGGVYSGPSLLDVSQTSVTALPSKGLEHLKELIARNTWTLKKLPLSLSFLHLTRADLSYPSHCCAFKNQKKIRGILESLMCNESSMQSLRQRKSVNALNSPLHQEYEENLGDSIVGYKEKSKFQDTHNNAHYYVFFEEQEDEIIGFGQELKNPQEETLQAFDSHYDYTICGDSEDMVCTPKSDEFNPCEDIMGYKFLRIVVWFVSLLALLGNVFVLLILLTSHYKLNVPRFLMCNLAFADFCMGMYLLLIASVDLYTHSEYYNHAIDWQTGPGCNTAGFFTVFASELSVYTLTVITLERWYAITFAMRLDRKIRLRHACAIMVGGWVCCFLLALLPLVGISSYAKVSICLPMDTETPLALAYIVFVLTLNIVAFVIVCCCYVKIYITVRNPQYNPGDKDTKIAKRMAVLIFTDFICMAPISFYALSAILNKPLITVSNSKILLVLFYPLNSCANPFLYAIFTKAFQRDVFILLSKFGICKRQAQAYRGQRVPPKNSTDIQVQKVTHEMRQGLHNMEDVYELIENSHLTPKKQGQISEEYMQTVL

C=CCOc1c(Br)cc(Br)cc1Br
inactive: outcome [1] | Potency [2] | outcome [3] | outcome [4] | outcome [5] | outcome [6] | Potency [7] | Potency [8] | outcome [9]

O=P(O)(O)OCC(O)CO (configuration not stated)
inactive: outcome [1] | Potency [2] | outcome [3] | outcome [4] | outcome [5] | outcome [6] | Potency [7] | Potency [8] | outcome [9]

CC(C)CCC(=O)CCC(C)C
inactive: outcome [1] | Potency [2] | outcome [3] | outcome [4] | outcome [5] | outcome [6] | Potency [7] | Potency [8] | outcome [9]

CCCCCCCCCCCCCCCCI
inactive: viability change, negative = cytotoxic [1] -0.222% [at 19 µM] | activity, negative = inhibition [2] -7.26% [at 19 µM] | activation [3] -1.58% [at 19 µM] | activation [10] -19.7% [at 19 µM] | activation (H2AX phosphorylation) [5] 0.0964% [at 31.6 µM] | activation [6] 0.543% [at 15.8 µM] | activity change, negative = cytotoxicity [7] -0.0372% [at 31.6 µM] | activity, negative = inhibition [8] 4.33% [at 19 µM] | activity change, positive = activation [9] 2.23% [at 19 µM]

CC1CCC(C(C)(C)S)C(=O)C1 (configuration not stated)
inactive: outcome [1] | Potency [2] | outcome [3] | outcome [4] | outcome [5] | outcome [6] | Potency [7] | Potency [8] | outcome [9]

CCN(CCO)c1cccc(C)c1
inactive: outcome [1] | Potency [2] | outcome [3] | outcome [4] | outcome [5] | outcome [6] | Potency [7] | Potency [8] | outcome [9]

CC(=O)/C=C/c1ccco1
inactive: outcome [1] | Potency [2] | outcome [3] | outcome [4] | outcome [5] | outcome [6] | Potency [7] | Potency [8] | outcome [9]

O=c1[nH]c(=O)c2ccccc2o1
inactive: outcome [1] | Potency [2] | outcome [3] | outcome [4] | outcome [5] | outcome [6] | Potency [7] | Potency [8] | outcome [9]

Cn1c(=O)c2c(ncn2CC2OCCO2)n(C)c1=O
inactive: outcome [1] | Potency [2] | outcome [3] | outcome [4] | outcome [5] | outcome [6] | Potency [7] | Potency [8] | outcome [9]

CC(=O)c1ccc(OCC(=O)N2CCCCC2)cc1
inactive: outcome [1] | Potency [2] | outcome [3] | outcome [10] | outcome [5] | outcome [6] | Potency [7] | Potency [8]

CC(=O)OC[C@H]1O[C@@H](OC(C)=O)[C@H](OC(C)=O)[C@@H]1OC(C)=O
inactive: outcome [1] | Potency [2] | outcome [3] | outcome [4] | outcome [5] | outcome [6] | Potency [7] | Potency [8] | outcome [9]

CN=C(NC#N)NCCSCc1csc(N=C(N)N)n1
inactive: outcome [1] | Potency [2] | outcome [3] | outcome [4] | outcome [5] | outcome [6] | Potency [7] | Potency [8] | outcome [9]

F[Si-2](F)(F)(F)(F)F
inactive: outcome [1] | Potency [2] | outcome [3] | outcome [4] | outcome [5] | outcome [6] | Potency [7] | Potency [8] | outcome [9]

CN[C@@H]1[C@@H](O)[C@@H](O[C@@H]2[C@H](O)[C@H](O[C@H]3OC(CN)=CC[C@H]3N)[C@@H](N)C[C@H]2N)OCC1(C)O (some centres not stated)
inactive: outcome [1] | Potency [2] | outcome [3] | outcome [10] | outcome [4] | outcome [5] | Potency [7] | Potency [8] | outcome [9]

CCCOC(=O)CCCCC(=O)OCCC
inactive: outcome [1] | Potency [2] | outcome [3] | outcome [4] | outcome [5] | outcome [6] | Potency [7] | Potency [8] | outcome [9]

CCC(C)(CCC(C)C)C(=O)[O-].CCC(C)(CCC(C)C)C(=O)[O-].[Zn+2] (configuration not stated)
inactive: outcome [1] | Potency [2] | outcome [3] | outcome [4] | outcome [5] | outcome [6] | Potency [7] | outcome [9]

C[C@H](CCC(=O)NCC(=O)O)[C@H]1CC[C@H]2[C@@H]3[C@H](O)C[C@@H]4C[C@H](O)CC[C@]4(C)[C@H]3C[C@H](O)[C@]12C
inactive: outcome [1] | Potency [2] | outcome [3] | outcome [10] | outcome [4] | outcome [5] | Potency [7] | Potency [8] | outcome [9]

CCNC(=O)NCCCOc1cccc(CN2CCCCC2)c1
inactive: outcome [1] | Potency [2] | outcome [3] | outcome [4] | outcome [5] | outcome [6] | Potency [7] | Potency [8] | outcome [9]

CNCc1ccccc1
inactive: outcome [1] | Potency [2] | outcome [3] | outcome [4] | outcome [5] | outcome [6] | Potency [7] | Potency [8] | outcome [9]

CCCOCCOCCOCCO
inactive: outcome [1] | Potency [2] | outcome [3] | outcome [4] | outcome [5] | outcome [6] | Potency [7] | Potency [8] | outcome [9]

O=C(Oc1ccccc1C(=O)O)c1ccccc1O
inactive: outcome [1] | Potency [2] | outcome [3] | outcome [4] | outcome [5] | outcome [6] | Potency [7] | Potency [8] | outcome [9]

O=CN1CCOCC1
inactive: outcome [1] | Potency [2] | outcome [3] | outcome [4] | outcome [5] | outcome [6] | Potency [7] | Potency [8] | outcome [9]

CC(C)COC(=O)COc1ccc(Cl)cc1Cl
inactive: outcome [1] | Potency [2] | outcome [3] | outcome [4] | outcome [5] | outcome [6] | Potency [7] | Potency [8] | outcome [9]

CN(C)CCOCCN(C)CCO
inactive: outcome [1] | Potency [2] | outcome [3] | outcome [4] | outcome [5] | outcome [6] | Potency [7] | Potency [8] | outcome [9]

CC(C)(CO)[C@@H](O)C(=O)NCCCO
inactive: outcome [1] | Potency [2] | outcome [3] | outcome [10] | outcome [4] | outcome [5] | Potency [7] | Potency [8] | outcome [9]

CC(C)SCc1ccco1
inactive: outcome [1] | Potency [2] | outcome [3] | outcome [4] | outcome [5] | outcome [6] | Potency [7] | Potency [8] | outcome [9]
